Experimental data from PubChem BioAssay (Tox21).
“And” between values parts separate entries of the source, which are not always exact repeats. Equal entries are not always repeated. The source holds several records for some structures; these can differ, active in one and inactive in another. The source made the active and inactive calls. A call without a number means that no potency is given here. Unless noted, the call rests on the fitted dose curve; in most records, active means well fitted curve in the direction sought with a large enough effect in the repeat runs; inconclusive means weak or mixed curves; inactive means no such curve, though single readings can be large; an effect the other way counts as inactive or inconclusive.

What was measured:
[1] = qHTS assay to identify small molecule antagonists of the glucocorticoid receptor (GR) signaling pathway - cell viability counter screen (AID 720693); further: nearly all actives have a fitted effect of over 55% in size; further: potency means the concentration at half of the fitted maximal effect
[2] = qHTS assay for identifying genotoxic compounds that show differential cytotoxicity against isogenic chicken DT40 cell lines with known DNA damage response pathways - wild type cell line (AID 743012); further: nearly all actives have a fitted effect of over 60% in size; further: potency means the concentration at half of the fitted maximal effect
In short: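 Viability by ATP luminescence (CellTiter-Glo, 30 min RT) after 40 h compound treatment at 37 C/5% CO2, using 300 parental DNA repair-proficient DT40 cells per well.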

[3] = qHTS assay for identifying genotoxic compounds that show differential cytotoxicity against isogenic chicken DT40 cell lines with known DNA damage response pathways - Rev3 mutant cell line (AID 743014); further: nearly all actives have a fitted effect of over 55% in size; further: potency means the concentration at half of the fitted maximal effect
[4] = qHTS assay for identifying genotoxic compounds that show differential cytotoxicity against isogenic chicken DT40 cell lines with known DNA damage response pathways - Rad54/Ku70 mutant cell line (AID 743015); further: nearly all actives have a fitted effect of over 60% in size; further: potency means the concentration at half of the fitted maximal effect
[5] = qHTS assay to identify small molecule antagonists of the androgen receptor (AR) signaling pathway - cell viability counter screen (AID 743033; further: nearly all actives have a fitted effect of over 45% in size; further: potency means the concentration at half of the fitted maximal effect)
[6] = target: Androgen receptor (Homo sapiens) (UniProt P10275); assay: qHTS assay to identify small molecule agonists of the androgen receptor (AR) signaling pathway (AID 743036; active means well fitted activation curve with a large enough effect in the signal ratio in the repeat runs, with a control signal flat, not every such curve was filed as active; inconclusive means weak or mixed curves, or effect the other way; inactive means no such curve, though single readings can be large or run the other way; the % refers to the signal ratio)
Chain of Androgen receptor (Homo sapiens) (P10275 whole entry, looked up): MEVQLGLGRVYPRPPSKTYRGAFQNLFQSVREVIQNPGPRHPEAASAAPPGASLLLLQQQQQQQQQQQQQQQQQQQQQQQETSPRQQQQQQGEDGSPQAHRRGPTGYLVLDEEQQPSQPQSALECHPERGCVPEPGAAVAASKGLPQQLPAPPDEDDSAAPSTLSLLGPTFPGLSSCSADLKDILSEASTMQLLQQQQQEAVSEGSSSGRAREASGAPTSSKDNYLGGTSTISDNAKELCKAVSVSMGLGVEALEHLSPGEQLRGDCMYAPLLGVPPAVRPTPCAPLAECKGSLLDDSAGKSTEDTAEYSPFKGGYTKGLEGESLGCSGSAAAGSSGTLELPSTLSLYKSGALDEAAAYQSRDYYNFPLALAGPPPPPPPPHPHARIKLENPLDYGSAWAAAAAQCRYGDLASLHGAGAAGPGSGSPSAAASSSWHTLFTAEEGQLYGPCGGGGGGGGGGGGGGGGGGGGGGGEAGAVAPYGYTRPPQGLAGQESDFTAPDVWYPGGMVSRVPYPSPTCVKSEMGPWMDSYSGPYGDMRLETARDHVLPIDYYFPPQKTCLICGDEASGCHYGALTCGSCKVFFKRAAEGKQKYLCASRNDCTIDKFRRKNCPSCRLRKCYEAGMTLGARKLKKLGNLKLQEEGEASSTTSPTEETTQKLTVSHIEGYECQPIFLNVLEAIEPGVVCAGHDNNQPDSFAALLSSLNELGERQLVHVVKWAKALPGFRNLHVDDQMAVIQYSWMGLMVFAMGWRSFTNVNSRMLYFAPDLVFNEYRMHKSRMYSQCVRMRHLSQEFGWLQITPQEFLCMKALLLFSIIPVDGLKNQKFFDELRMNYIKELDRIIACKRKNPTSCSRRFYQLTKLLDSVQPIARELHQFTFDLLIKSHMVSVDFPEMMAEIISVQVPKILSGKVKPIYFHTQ
In short: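 In this Tox21 qHTS, 2,000 HEK293 AR-bla cells per well were incubated with compounds for 16 h at 37C and 5% CO2. Fluorescence intensity was recorded 2 h after adding LiveBLAzer B/G FRET substrate at room temperature.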

[7] = target: Androgen receptor (Homo sapiens) (UniProt P10275); assay: qHTS assay to identify small molecule agonists of the androgen receptor (AR) signaling pathway using the MDA cell line (AID 743040; further: nearly all actives have a fitted effect of over 20% in size)
In short: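 Cell-based luciferase reporter: MDA-kb2, MMTV promoter (AR + GR response elements). 16 h compound exposure at 37C; ONE-Glo, 30 min RT, luminescence.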

[8] = target: Androgen receptor (Homo sapiens) (UniProt P10275); assay: qHTS assay to identify small molecule antagonists of the androgen receptor (AR) signaling pathway using the MDA cell line (AID 743042; further: nearly all actives have a fitted effect of over 55% in size)
In short: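 MDA-kb2 cells (human breast carcinoma, stably carrying an MMTV-luciferase reporter responsive to AR and GR) were plated at 3,000 cells/well and preincubated 5 hr at 37C, then given compound plus R1881 agonist for 16 h. ONE-Glo luminescence was read.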

[9] = qHTS assay to identify small molecule antagonists of the thyroid receptor (TR) signaling pathway (AID 743065); further: nearly all actives have a fitted effect of over 55% in size; further: potency means the concentration at half of the fitted maximal effect
In short: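 GH3.TRE-Luc rat pituitary cells carrying two TR response elements driving luciferase were plated for 4 h, given compound plus 1 nM T3 (final), and incubated 23.5 h at 37 C. ONE-Glo luminescence measured reporter inhibition; CellTiter-Fluor fluorescence tracked cytotoxicity.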

[10] = test system: thyroid hormone receptor (rat, GH3 cells); assay: qHTS assay to identify small molecule agonists of the thyroid receptor (TR) signaling pathway (AID 743066; calls by dose curve)
[11] = target: Estrogen receptor (Homo sapiens) (UniProt P03372); assay: qHTS assay to identify small molecule antagonists of the estrogen receptor alpha (ER-alpha) signaling pathway (AID 743069; active means well fitted curve in the direction sought with a large enough effect in the signal ratio in the repeat runs, not every such curve was filed as active; inconclusive means weak or mixed curves, or effect the other way; inactive means no such curve, though single readings can be large or run the other way; the % refers to the signal ratio; further: potency means the concentration at half of the fitted maximal effect)
Chain of Estrogen receptor (Homo sapiens) (P03372 whole entry, looked up): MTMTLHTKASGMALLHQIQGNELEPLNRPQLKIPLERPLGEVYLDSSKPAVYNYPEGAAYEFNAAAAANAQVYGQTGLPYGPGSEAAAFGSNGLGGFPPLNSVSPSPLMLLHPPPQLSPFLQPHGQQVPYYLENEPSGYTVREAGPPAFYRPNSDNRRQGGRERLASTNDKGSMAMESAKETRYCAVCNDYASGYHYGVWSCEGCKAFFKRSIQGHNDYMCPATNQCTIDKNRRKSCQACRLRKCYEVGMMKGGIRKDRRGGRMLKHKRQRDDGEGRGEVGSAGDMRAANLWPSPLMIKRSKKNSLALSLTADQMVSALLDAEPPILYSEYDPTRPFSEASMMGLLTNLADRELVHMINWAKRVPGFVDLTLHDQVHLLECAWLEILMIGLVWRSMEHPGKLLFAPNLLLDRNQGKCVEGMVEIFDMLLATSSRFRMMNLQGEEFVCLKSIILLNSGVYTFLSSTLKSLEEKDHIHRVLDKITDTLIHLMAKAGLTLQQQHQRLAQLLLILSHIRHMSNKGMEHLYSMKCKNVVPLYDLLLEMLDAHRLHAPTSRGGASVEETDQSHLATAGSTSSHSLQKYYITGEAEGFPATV
In short: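 A 17beta-estradiol challenge was applied right after compound transfer to ER-alpha-UAS-bla HEK293 cells previously kept in charcoal-stripped serum. Plates stood 18 hr at 37C and 5% CO2; fluorescence was read following 2 hr FRET substrate loading at room temperature.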

[12] = qHTS assay to identify small molecule antagonists of the estrogen receptor alpha (ER-alpha) signaling pathway - cell viability counter screen (AID 743074; calls by dose curve;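 further: HEK293 cells carrying ER-alpha-UAS-bla reporter stimulated with 17beta-estradiol; nearly all actives have a fitted effect of over 45% in size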; further: potency means the concentration at half of the fitted maximal effect)
[13] = target: Estrogen receptor (Homo sapiens) (UniProt P03372); assay: qHTS assay to identify small molecule agonists of the estrogen receptor alpha (ER-alpha) signaling pathway (AID 743075; calls by dose curve;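 further: HEK293 GripTite cells with ER-alpha and UAS-driven beta-lactamase reporter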)
[14] = target: Estrogen receptor (Homo sapiens) (UniProt P03372); assay: qHTS assay to identify small molecule agonists of the estrogen receptor alpha (ER-alpha) signaling pathway using the BG1 cell line (AID 743079); further: nearly all actives have a fitted effect of over 20% in size
[15] = qHTS assay to identify small molecule antagonists of the estrogen receptor alpha (ER-alpha) signaling pathway using the BG1 cell line (AID 743080; calls by dose curve;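 further: BG1 cells stimulated with 17beta-estradiol alongside compound; series mostly up to about 70 µM; nearly all actives have a fitted effect of over 25% in size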)
In short: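 BG1Luc4E2, endogenous ER-alpha, 4xERE-luc; 5 d charcoal-stripped FBS, phenol red free; 24 h plating; cpd + 17beta-estradiol 21.5 h, 37 C/5% CO2; CellTiter-Fluor viability 30 min, then ONE-Glo luciferase 30 min RT.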

[16] = qHTS assay to identify small molecule antagonists of the estrogen receptor alpha (ER-alpha) signaling pathway using the BG1 cell line - cell viability counter screen (AID 743081);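 further: compound given together with 17beta-estradiol as the ER stimulus; nearly all actives have a fitted effect of over 45% in size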; further: potency means the concentration at half of the fitted maximal effect
Aromatase (Homo sapiens) = Aromatase (Homo sapiens) (UniProt P11511); assay: qHTS assay to identify aromatase inhibitors (AID 743083); further: nearly all actives have a fitted effect of over 55% in size; further: potency means the concentration at half of the fitted maximal effect
Chain of Aromatase (Homo sapiens) (P11511 whole entry, looked up): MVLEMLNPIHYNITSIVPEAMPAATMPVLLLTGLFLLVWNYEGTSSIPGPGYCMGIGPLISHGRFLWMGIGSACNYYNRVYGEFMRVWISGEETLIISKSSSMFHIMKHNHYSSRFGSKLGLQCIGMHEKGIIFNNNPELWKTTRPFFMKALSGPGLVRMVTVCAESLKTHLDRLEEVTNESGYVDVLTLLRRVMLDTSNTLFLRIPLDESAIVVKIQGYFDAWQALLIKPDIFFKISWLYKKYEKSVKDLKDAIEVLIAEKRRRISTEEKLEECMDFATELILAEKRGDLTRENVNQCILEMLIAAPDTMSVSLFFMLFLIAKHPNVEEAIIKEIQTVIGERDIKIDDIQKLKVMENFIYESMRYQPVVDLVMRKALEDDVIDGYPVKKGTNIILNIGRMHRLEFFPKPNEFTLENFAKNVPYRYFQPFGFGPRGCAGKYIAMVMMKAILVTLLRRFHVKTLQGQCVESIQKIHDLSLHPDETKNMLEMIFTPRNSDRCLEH

[17] = qHTS assay to identify small molecule antagonists of the androgen receptor (AR) signaling pathway using the MDA cell line - cell viability counter screen (AID 743041; further: nearly all actives have a fitted effect of over 45% in size; further: potency means the concentration at half of the fitted maximal effect)
In short: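 In this qHTS counter assay, fluorescence intensity after CellTiter-Fluor addition indicated viability of MDA-kb2 AR-luc cells given compounds and R1881 for 16 h at 37C.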

[18] = qHTS assay to identify small molecule antagonists of the thyroid receptor (TR) signaling pathway - cell viability counter screen (AID 743064); further: nearly all actives have a fitted effect of over 50% in size; further: potency means the concentration at half of the fitted maximal effect
In short: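 Counter screen for cytotoxicity: compound plus T3 (1 nM final) on GH3.TRE-Luc cells, 23.5 h at 37 °C, then fluorescence viability readout with CellTiter-Fluor.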

[19] = target: Androgen receptor (Homo sapiens) (UniProt P10275); assay: qHTS assay to identify small molecule antagonists of the androgen receptor (AR) signaling pathway (AID 743035; active means well fitted inhibition curve with a large enough effect in the signal ratio in the repeat runs, not every such curve was filed as active; inconclusive means weak or mixed curves, or effect the other way; inactive means no such curve, though single readings can be large or run the other way; the % refers to the signal ratio)
In short: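 Antagonist mode: AR-bla HEK293 cells co-treated with test compounds and agonist R1881 for 16 h at 37C, 5% CO2. Beta-lactamase activity read as FRET fluorescence after 2 h room-temperature substrate loading.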

Row | Structure (SMILES) | Potency [1] | Potency [2] | Potency [3] | Potency [4] | Potency [5] | Potency [6] | outcome [7] | Potency [8] | Potency [9] | outcome [10] | Potency [11] | Potency [12] | Potency [13] | Potency [14] | Potency [15] | Potency [16] | Potency (Aromatase (Homo sapiens)) | Potency [17] | Potency [18] | Potency [19]
1 | CCCCCCCCCCOC(=O)c1ccccc1C(=O)OCCCCCCCC | inactive | inactive | inactive | inactive | inactive | inactive | inactive | inactive | inactive | inactive | inactive | inactive | inactive | inactive | inactive | inactive | inactive | – | – | –
2 | CC(C(=O)O)c1ccc2c(c1)[nH]c1ccc(Cl)cc12 (configuration not stated) | inactive | inactive | inactive | inactive | inactive | – | – | – | inactive | inactive | inactive | inactive | inactive | inactive | inactive | inactive | inactive | inactive | inactive | –
3 | CC(C)(c1cc(Br)c(OCC(Br)CBr)c(Br)c1)c1cc(Br)c(OCC(Br)CBr)c(Br)c1 (configuration not stated) | inactive | inactive | inactive | inactive | inactive | – | – | – | inactive | inactive | – | inactive | inactive | inactive | inactive | inactive | inactive | inactive | inactive | –
4 | OC[C@H]1O[C@H](O[C@H]2O[C@H](CO)[C@@H](O)[C@H](O)[C@H]2O)[C@H](O)[C@@H](O)[C@@H]1O | inactive | inactive | inactive | inactive | inactive | – | inactive | inactive | – | inactive | – | inactive | – | – | – | – | inactive | inactive | inactive | inactive
5 | COC(C)=O | inactive | inactive | inactive | inactive | inactive | – | – | – | inactive | inactive | – | inactive | inactive | inactive | inactive | inactive | inactive | inactive | inactive | –
6 | CCOC(=O)Cn1cccc1-c1nc(-c2ccc(OC)cc2)c(-c2ccc(OC)cc2)s1 | inactive | inactive | inactive | inactive | inactive | – | inactive | inactive | 13.3 µM (active) | inactive | – | inactive | inactive | inactive | inactive | inactive | inactive | inactive | – | inactive
7 | CCCCC(CC)COC(=O)CCCCC(=O)OCc1ccccc1 (configuration not stated) | inactive | inactive | inactive | inactive | inactive | – | – | – | inactive | inactive | inactive | inactive | inactive | inactive | inactive | inactive | inactive | inactive | inactive | –
8 | CC1(C)[C@@H](O)CC[C@]2(C)[C@H]3C(=O)C=C4[C@@H]5C[C@@](C)(C(=O)O)CC[C@]5(C)CC[C@@]4(C)[C@]3(C)CC[C@@H]12 | inactive | inactive | 5.96 µM (active) and inactive | 2.37 µM (active) and inactive | inactive | inactive | inactive | inactive | 29.8 µM (active) and 26.6 µM (active) and 27 µM (active) | inactive | – | inactive | inactive | inactive | inactive | inactive | inactive | inactive | 29.8 µM (active) and 24.1 µM (active) | inactive
9 | CCCCCCCCCCCCOC(=O)c1ccc(O)cc1 | 24.7 µM (active) | inactive | inactive | inactive | inactive | – | – | inactive | 27.5 µM (active) | – | 44 µM [inconclusive] (active) | inactive | inactive | inactive | – | inactive | 30.9 µM (active) | inactive | 30.9 µM (active) | inactive
10 | [Cu+] | inactive | 54.5 µM (active) | 54.5 µM (active) | 30.6 µM (active) | inactive | – | – | – | – | inactive | inactive | inactive | inactive | – | – | inactive | – | inactive | inactive | –
11 | CC(CCc1ccccc1)NCC(O)c1ccc(O)c(C(N)=O)c1 (configuration not stated) | inactive | inactive | inactive | inactive | inactive | – | – | – | – | inactive | inactive | inactive | inactive | inactive | inactive | – | inactive | inactive | 30.6 µM (active) | –
12 | CCCCCCCCCCCCCC[N+](C)(C)C | 13.4 µM (active) and 29.9 µM (active) and 13.8 µM (active) | 237 nM (active) and 527 nM (active) and 217 nM (active) | 298 nM (active) and 469 nM (active) and 193 nM (active) | 376 nM (active) and 469 nM (active) and 217 nM (active) | 15.1 µM (active) and 21.8 µM (active) | – | – | – | 2.98 µM (active) and 5.91 µM (active) and 5.44 µM (active) | inactive | – | 23.9 µM (active) and 37.6 µM (active) | inactive | – | – | inactive | 10.6 µM (active) and 23.5 µM (active) and 15.3 µM (active) | 18.8 µM (active) and 41.8 µM (active) | 4.22 µM (active) and 11.8 µM (active) and 8.63 µM (active) | –
13 | Cc1ccc(C(=O)O)cc1 | inactive | inactive | inactive | inactive | inactive | – | – | – | inactive | inactive | – | inactive | – | – | – | inactive | inactive | inactive | inactive | –
14 | COc1cc(C)ccc1O | inactive | inactive | inactive | inactive | inactive | – | – | – | inactive | inactive | – | inactive | – | inactive | inactive | – | inactive | inactive | – | –
15 | Cc1ccc(N/N=c2\c(=O)cc/c(=N\Nc3ccc(S(=O)(=O)O)cc3)c2=O)c(C)c1 | inactive | inactive | inactive | inactive | inactive | – | – | – | – | inactive | inactive | inactive | inactive | inactive | inactive | 54.5 µM (active) | inactive | 27.3 µM (active) | 61.1 µM (active) | –
